# The source made the active and inactive calls. Unless noted, no rule for the calls is given here.
# Assays:
# [1] = A549 cell viability effects, profiling panel, calcein-AM fluorescence, 48 h, basal (AID 1162); settings: higher = more signal; also: test concentration not given here
# [2] = adipocyte viability effects, profiling panel, cell-based, 3T3-L1 adipocytes, calcein-AM fluorescence, 48 h, basal (AID 1163); settings: 3T3-L1 adipocytes viability, higher = more signal; also: test concentration not given here
# [3] = HepG2 cell viability effects, profiling panel, calcein-AM fluorescence, 48 h, basal (AID 1164); settings: higher = more signal; also: test concentration not given here
# [4] = MM1S cell viability effects, profiling panel, calcein-AM fluorescence, 48 h, basal (AID 1165); settings: higher = more signal;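 also: viability of MM1S multiple myeloma cells under basal unstimulated conditions; test concentration not given here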
# [5] = basal RPMI8226 viability, no added stimulus, profiling panel, cell-based, calcein-AM fluorescence, 48 h, PK04 Diversity Set (AID 1166); settings: RPMI8226 myeloma viability, higher = more signal;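 also: cells grown under basal conditions without added stimulus; test concentration not given here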
# [6] = basal HepG2 mitochondrial membrane potential changes, profiling panel, cell-based, JC-1 fluorescence, 24 h, 100 nL compound (AID 1167); settings: higher = more signal; also: test concentration not given here
# [7] = basal 3T3-L1 adipocyte mitochondrial potential changes, profiling panel, cell-based, JC-1 fluorescence, 3T3-L1 adipocytes, 24 h, 100 nL compound (AID 1168); settings: JC-1 mitochondrial fluorescence, higher = more signal, called active from +8 up or from −8 down; also: test concentration not given here
# [8] = basal RPMI8226 mitochondrial membrane potential changes, profiling panel, cell-based, JC-1 fluorescence, 24 h, 100 nL compound (AID 1169); settings: RPMI8226 myeloma, JC-1 mitochondrial potential fluorescence, higher = more signal; also: test concentration not given here
# [9] = basal MM1S mitochondrial membrane potential changes, profiling panel, cell-based, JC-1 fluorescence, 24 h, 100 nL compound (AID 1170); settings: higher = more signal; also: test concentration not given here
# [10] = A549 lung cancer cell viability effects, profiling panel, resazurin fluorescence, 24 h, PK04 Diversity Set (AID 1171); settings: higher = more signal, called active from +8 up or from −8 down; also: test concentration not given here
# [11] = HepG2 liver cancer cell viability effects, profiling panel, resazurin fluorescence, 24 h, PK04 Diversity Set (AID 1172); settings: higher = more signal; also: test concentration not given here
# [12] = basal S. cerevisiae growth modulation, no modifier, primary screen, OD600, strain BY4716, 24 h, basal condition (AID 1173); settings: OD600, 24 h, higher = more signal, called active from +8 up or from −8 down
# [13] = MM1S myeloma cell viability, profiling panel, resazurin fluorescence, basal, 24 h, PK04 Diversity Set (AID 1174); settings: higher = more signal, called active from +8 up or from −8 down;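 also: MM1S multiple myeloma cell line; test concentration not given here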
# [14] = target: Dihydroorotate dehydrogenase (quinone), mitochondrial (Plasmodium falciparum (isolate 3D7)) (UniProt Q08210); assay: PfDHODH enzyme inhibitors, primary screen, biochemical, C-terminal His tag, absorbance 600 nm (AID 1175); settings: DCIP absorbance 600 nm, higher = more signal, called active from +8 up or from −8 down;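 also: recombinant parasite enzyme with a five histidine tag at its C terminus; test concentration not given here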
# Chain of Dihydroorotate dehydrogenase (quinone), mitochondrial (Plasmodium falciparum (isolate 3D7)) (Q08210 whole entry, looked up): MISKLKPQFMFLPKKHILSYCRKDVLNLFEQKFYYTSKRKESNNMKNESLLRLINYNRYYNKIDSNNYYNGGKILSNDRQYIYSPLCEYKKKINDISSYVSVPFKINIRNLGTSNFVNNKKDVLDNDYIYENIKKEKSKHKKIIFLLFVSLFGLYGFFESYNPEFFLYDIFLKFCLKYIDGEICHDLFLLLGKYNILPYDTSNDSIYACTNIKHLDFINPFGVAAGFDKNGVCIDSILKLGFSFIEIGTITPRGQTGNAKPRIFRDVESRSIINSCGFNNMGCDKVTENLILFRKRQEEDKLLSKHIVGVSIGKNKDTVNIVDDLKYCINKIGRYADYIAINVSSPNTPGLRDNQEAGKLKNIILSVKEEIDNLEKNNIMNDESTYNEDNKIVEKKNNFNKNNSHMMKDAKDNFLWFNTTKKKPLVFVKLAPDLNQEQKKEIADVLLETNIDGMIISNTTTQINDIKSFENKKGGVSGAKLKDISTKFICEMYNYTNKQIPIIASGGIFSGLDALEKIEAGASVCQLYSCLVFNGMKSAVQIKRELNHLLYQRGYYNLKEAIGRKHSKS
# [15] = P. aeruginosa biofilm formation inhibitors, primary screen, strain PAO1, LB-PBS medium, absorbance 600 nm (AID 1176); also: test concentration not given here; settings: P. aeruginosa PAO1 growth/biofilm, A600, 12 h; higher = more signal
# [16] = S. cerevisiae RM11-1a growth modifiers, primary screen, strain RM11-1a, OD600, basal, 24 h (AID 1177); settings: OD600, 24 h, higher = more signal, called active from +8 up or from −8 down;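 also: cultures grown under basal conditions with no added stressor; test concentration not given here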
# [17] = E. coli acrAB mutant growth effects, primary screen, E. coli filamentation inducers, strain DRC39, OD650, 24 h (AID 1178); settings: higher = more signal, called active from +8 up or from −8 down;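 also: growth measured as culture turbidity by optical density at 650 nm; test concentration not given here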
# [18] = E. coli acrAB mutant growth effects, primary screen, E. coli filamentation inducers, strain DRC39, OD650, 48 h (AID 1179);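 also: screen aims at cell division blockers that make cells filament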; settings: E. coli DRC39 delta-acrAB growth, higher = more signal, called active from +8 up or from −8 down
# [19] = RPMI8226 myeloma cell viability, profiling panel, resazurin fluorescence, basal, 24 h, PK04 Diversity Set (AID 1180); settings: higher = more signal;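 also: RPMI8826 multiple myeloma cell line at 5000 cells per well; test concentration not given here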
# [20] = target: E3 ubiquitin-protein ligase XIAP (Homo sapiens) (UniProt P98170); assay: XIAP binders, primary screen, biophysical, small-molecule microarray, fluorescence 635 nm (AID 1181); settings: small-molecule microarray binding, higher = more signal;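 also: score merges 667 nm emission and signal to noise over triplicate slides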
# Chain of E3 ubiquitin-protein ligase XIAP (Homo sapiens) (P98170 whole entry, looked up): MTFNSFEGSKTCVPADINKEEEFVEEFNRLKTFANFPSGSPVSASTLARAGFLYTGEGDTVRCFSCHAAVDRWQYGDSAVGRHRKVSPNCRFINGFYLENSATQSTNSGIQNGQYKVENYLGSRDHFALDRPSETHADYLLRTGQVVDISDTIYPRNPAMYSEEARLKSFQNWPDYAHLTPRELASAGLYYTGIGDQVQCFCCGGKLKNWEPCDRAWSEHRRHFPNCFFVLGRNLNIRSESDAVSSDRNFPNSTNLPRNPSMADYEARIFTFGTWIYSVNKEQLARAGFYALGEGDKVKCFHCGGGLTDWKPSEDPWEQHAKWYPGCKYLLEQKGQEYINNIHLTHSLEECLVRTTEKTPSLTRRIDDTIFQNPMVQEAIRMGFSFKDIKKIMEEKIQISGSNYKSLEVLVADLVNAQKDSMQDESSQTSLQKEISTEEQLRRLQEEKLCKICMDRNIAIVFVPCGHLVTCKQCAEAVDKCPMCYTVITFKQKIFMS
SMILES,z-score [1],z-score [2],z-score [3],z-score [4],z-score [5],z-score [6],z-score [7],z-score [8],z-score [9],z-score [10],z-score [11],z-score [12],z-score [13],composite z-score [14],z-score [15],z-score [16],z-score [17],z-score [18],z-score [19],composite z-score [20]
CC1CC/C=C\[C@H]2OC34C=CCN(C(C)(C)C)C(=O)[C@H]3N(C(CO)C(C)C)C(=O)[C@@H]4C2C(=O)O1 (stereo not given in full),0.0643,0.385,-0.554,1.61,0.136,-0.976,-0.295 (inactive),-0.622,-0.516,-0.266 (inactive),-0.49,-0.154 (inactive),-0.34 (inactive),-6.62 (inactive),0.0251 (inactive),-0.472 (inactive),0.361 (inactive),0.338 (inactive),-0.375,0.0357
COc1ccc(C#Cc2ccc3c(c2)[C@]2(C(=O)N3)[C@H](C(=O)Nc3nc4ccccc4s3)[C@H]3C(=O)O[C@H](c4ccccc4)[C@H](c4ccccc4)N3[C@@H]2c2ccccc2OCCO)cc1,0.609,1.61,0.211,-0.708,-0.451,-2.79,3.69 (inactive),-1.03,-1.27,-0.801 (inactive),0.154,1.08 (inactive),0.303 (inactive),-5.43 (inactive),2.69 (inactive),1.66 (inactive),0.82 (inactive),0.413 (inactive),1.5,0.0507
C=CCC(OC(C)=O)[C@@H]1[C@@H](N(Cc2cc3ccccc3o2)C(=O)c2ccc(-c3ccccc3)cc2)c2cc(OCCCO)ccc2N1C(=O)Cc1ccc(OC)cc1 (stereo not given in full),0.315,0.443,1.04,0.0213,-0.226,1.23,-0.76 (inactive),0.738,0.239,0.0443 (inactive),-0.716,1.4 (inactive),-0.133 (inactive),0.0211 (inactive),0.0672 (inactive),0.708 (inactive),-0.384 (inactive),-0.541 (inactive),-0.209,-0.0414
COC(=O)C(CC#Cc1ccc2c(c1)[C@]1(C(=O)N2)[C@H](C(=O)Nc2nc3ccccc3s2)[C@H]2C(=O)O[C@H](c3ccccc3)[C@H](c3ccccc3)N2[C@@H]1c1ccc(OCCO)cc1)C(=O)OC,0.686,1.18,1.64,-0.82,-1.97,-3.2,1.59 (inactive),-1,-0.693,0.0002 (inactive),0.885,-0.0399 (inactive),0.973 (inactive),-3.07 (inactive),3.52 (inactive),-0.367 (inactive),0.776 (inactive),1.42 (inactive),-2.38,-0.0391
COc1cc(NN2C(C(O)c3ccccc3)C=CC3C(=O)N(C)C(=O)C32)cc(OC)c1OC (stereo not given),-0.209,0.68,-0.131,-1.34,-0.589,-0.944,0.215 (inactive),-0.413,-1.54,-1.52 (inactive),-2.2,0.758 (inactive),-1.23 (inactive),-2.04 (inactive),0.574 (inactive),-0.0472 (inactive),-0.466 (inactive),-0.882 (inactive),-1.32,0.0024
COc1ccc([Si](C)(C)[C@@H]2[C@@H](CCn3cc([C@H](O)c4ccccc4)nn3)O[C@]3(C(=O)N(c4ccccc4)c4ccccc43)[C@H]2C)cc1,-0.985,1.98,-2.22,-1.18,-3.91,1.63,0.177 (inactive),-0.973,-0.681,-2.3 (inactive),-2.07,-0.284 (inactive),-3.04 (inactive),-0.204 (inactive),1.08 (inactive),0.77 (inactive),-0.434 (inactive),-0.502 (inactive),-3.15,-0.131
C=CCN1C(=O)[C@]2(O[C@H](CCO)[C@@H]([Si](C)(C)c3ccc(OC)cc3)[C@@H]2C)c2cc(N3C(=O)COc4ccccc43)ccc21,-3.84,1.76,-4.67,-2.7,-4.36,-2.14,0.707 (inactive),-1.06,-2.25,-5.62 (inactive),-5.79,0.346 (inactive),-8.88 (active),0.828 (inactive),-0.34 (inactive),2.96 (inactive),1.55 (inactive),0.68 (inactive),-6.28,0.0356
CN1C(=O)C2C=CC(C(O)c3ccc(F)cc3)N(NC(=O)OC(C)(C)C)C2C1=O (stereo not given),-0.834,-0.528,0.0643,-2.82,-0.0542,-0.8,-0.517 (inactive),0.247,1.3,-1.18 (inactive),-1.37,1.18 (inactive),-0.67 (inactive),0.929 (inactive),0.503 (inactive),1.09 (inactive),-0.592 (inactive),-0.764 (inactive),-1.37,0.171
CC(C)C(=C=CC[C@H](O)c1cccc(OCCO)c1)CCO,0.211,0.786,0.401,0.214,0.292,0.434,-0.599 (inactive),0.6,-0.373,1.21 (inactive),0.934,-1.47 (inactive),1.09 (inactive),-0.131 (inactive),-0.0464 (inactive),-0.661 (inactive),0.353 (inactive),0.642 (inactive),0.929,-0.031
NCCCCCNC(=O)[C@H]1C[C@H]2C(=O)N[C@@H](Cc3ccccc3)C(=O)N2[C@H]1c1ccc(O)cc1,0.422,0.774,-0.642,0.309,0.141,-0.746,-0.595 (inactive),-0.135,-0.378,0.107 (inactive),-0.255,-0.53 (inactive),-0.115 (inactive),1.21 (inactive),0.351 (inactive),-0.334 (inactive),0.442 (inactive),0.69 (inactive),-0.518,0.157
CN(C)C(=O)[C@@]1(CCC(=O)OC(C)(C)C)N=C(c2ccc(OCCCO)cc2)O[C@H]1c1ccccc1CN=[N+]=[N-],-0.286,-0.607,0.423,-0.124,-0.389,0.628,-0.682 (inactive),-1.18,-0.496,1.19 (inactive),0.891,0.481 (inactive),-1.19 (inactive),-0.261 (inactive),0.317 (inactive),-0.0065 (inactive),0.364 (inactive),0.98 (inactive),0.885,-0.0272
COCCOC(=O)N1C(=O)[C@@]2(c3cc(C#CC4(O)CCCCCC4)ccc31)[C@H](c1ccc(OCCO)cc1)N1[C@H](c3ccccc3)[C@H](c3ccccc3)OC(=O)[C@H]1[C@@H]2C(=O)Nc1nc2ccccc2s1,0.0809,0.676,0.499,-2.09,-2.15,-3.31,1.1 (inactive),-1.07,-1.46,0.813 (inactive),1.39,1.46 (inactive),-0.773 (inactive),-1.19 (inactive),2.98 (inactive),2.43 (inactive),-0.0994 (inactive),-0.347 (inactive),-0.494,0.332
C[C@@H]1ON(c2ccc(I)cc2)[C@H](c2ccc(OC(=O)OC(C)(C)C)cc2)[C@H]1C(=O)N1C(=O)OC[C@H]1Cc1ccccc1,0.0132,1.06,1.61,-0.234,0.351,0.144,0.498 (inactive),-0.366,-1.81,1.33 (inactive),1.14,-1.24 (inactive),1.6 (inactive),-0.571 (inactive),0.294 (inactive),0.61 (inactive),1.81 (inactive),1.2 (inactive),1.87,-0.0448
COCCOC(=O)N1C(=O)[C@@]2(c3ccccc31)[C@H](c1ccccc1OCCO)N1[C@H](c3ccccc3)[C@H](c3ccccc3)OC(=O)[C@H]1[C@@H]2C(=O)N1CCCCCCC1,-0.785,1,0.104,-2.51,-1.75,0.179,-0.256 (inactive),-0.641,-1.07,-0.585 (inactive),0.293,1.7 (inactive),-0.097 (inactive),0.054 (inactive),2.48 (inactive),1.39 (inactive),0.542 (inactive),-1.15 (inactive),-0.353,1.57
O=C(CS)NCCCCCNC(=O)[C@@H]1C[C@@H]2C(=O)N[C@@H](Cc3ccccc3)C(=O)N2[C@@H]1c1cccc(OCCO)c1,0.688,-0.284,1.18,0.57,0.521,1.51,0.19 (inactive),-0.203,-0.156,-0.488 (inactive),-0.528,0.0575 (inactive),-0.513 (inactive),-0.148 (inactive),0.0067 (inactive),0.647 (inactive),0.403 (inactive),0.801 (inactive),-0.0412,-0.0911
COCCOC(=O)N1C(=O)[C@@]2(c3ccccc31)[C@H](c1ccc(OCCO)cc1)N1[C@H](c3ccccc3)[C@H](c3ccccc3)OC(=O)[C@H]1[C@@H]2C(=O)N1CCCCCCC1,0.246,0.0203,0.0373,-2.74,-0.846,-0.0288,-3.41 (inactive),-0.345,-0.899,0.0556 (inactive),1.11,0.492 (inactive),0.441 (inactive),0.132 (inactive),1.84 (inactive),2 (inactive),-0.965 (inactive),-0.618 (inactive),1.04,2.64
CC(C)c1ccc(NN2C(C(O)Cc3ccccc3)C=CC3C(=O)N(c4ccccc4)C(=O)C32)cc1 (stereo not given),-0.989,-0.482,0.526,-1.06,-0.434,-2,-0.864 (inactive),0.411,1.51,-0.63 (inactive),-1.93,-1.02 (inactive),-1 (inactive),-0.335 (inactive),0.683 (inactive),0.269 (inactive),-1.12 (inactive),-1.07 (inactive),-0.807,0.0989
